Assay results reported in PubChem BioAssay (Tox21).
Records with an inconclusive call do not appear. Activity calls are given as the source filed them. Calls come from the whole dose curve; as a rule, active = well fitted curve in the direction sought with a large enough effect in the repeat runs; inconclusive = weak or mixed curves; inactive = no such curve, though single readings can be large; an effect the other way counts as inactive or inconclusive.

How the values were obtained:
[1] = qHTS RealTime-Glo MT Cell Viability Assay in HepG2 cells - 40 hour (AID 1224870); note: nearly all actives have a fitted effect of over 50% in size
How it was run: (§1)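 Real-time viability: cells seeded at 600 per well together with NanoLuc and cell-permeant prosubstrate, compounds added after 5 h incubation. Luminescence tracked at 0, 8, 16, 24, 32 and 40 h of exposure.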

[2] = A CellTox Green Cytotoxicity Assay to monitor cytotoxicity in HEK293 cells - 40 hour (AID 1224871); note: nearly all actives have a fitted effect of over 45% in size
How it was run: (§2)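 Nonlytic real-time cytotoxicity: HEK293 + CellTox Green reagent plated, 5 h preincubation, pintool compound addition (23 nL in DMSO), 37 C for 40 h, fluorescence measured at successive time points.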

[3] = qHTS RealTime-Glo MT Cell Viability Assay in HEK293 cells - 16 hour (AID 1224872); note: top concentration of the series differs between compounds; nearly all actives have a fitted effect of over 50% in size
How it was run: (§3)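 Homogeneous bioluminescent viability format in HEK293 cells (600 cells/well). Following 5 h at 37 C/5% CO2, 23 nL compound was pintooled; the signal was measured repeatedly during 40 h incubation.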

[4] = qHTS RealTime-Glo MT Cell Viability Assay in HepG2 cells - 8 hour (AID 1224873); note: nearly all actives have a fitted effect of over 55% in size
How it was run: as §1

[5] = qHTS RealTime-Glo MT Cell Viability Assay in HEK293 cells - 40 hour (AID 1224874); settings: RealTime-Glo luminescence; max response: active compounds read low; note: nearly all actives have a fitted effect of over 50% in size
How it was run: (§4)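 Cells were seeded together with NanoLuc luciferase and a prosubstrate that viable cells reduce to a luciferase substrate. After a 5 h incubation at 37 C/5% CO2, compounds were added and luminescence was measured repeatedly during 40 h of treatment.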

[6] = A CellTox Green Cytotoxicity Assay to monitor cytotoxicity in HEK293 cells - 24 hour (AID 1224875); note: series mostly up to about 77 µM; nearly all actives have a fitted effect of over 45% in size
How it was run: as §2

[7] = A CellTox Green Cytotoxicity Assay to monitor cytotoxicity in HepG2 cells - 16 hour (AID 1224876); note: nearly all actives have a fitted effect of over 45% in size
How it was run: (§5)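 Read-out is fluorescence of a cyanine dye excluded from live cells that stains DNA of dead HepG2 cells, with signal proportional to cytotoxicity. Plates were read at 0, 8, 16, 24, 32 and 40 h after compound addition.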

[8] = qHTS RealTime-Glo MT Cell Viability Assay in HepG2 cells - 32 hour (AID 1224877); note: nearly all actives have a fitted effect of over 55% in size
How it was run: (§6)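 Cell number in HepG2 cultures estimated from NanoLuc luminescence generated by metabolic reduction of a prosubstrate by living cells. The homogeneous, nonlytic format allowed repeated reads at 0, 8, 16, 24, 32 and 40 h of compound exposure.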

[9] = A CellTox Green Cytotoxicity Assay to monitor cytotoxicity in HepG2 cells - 40 hour (AID 1224879); note: nearly all actives have a fitted effect of over 40% in size
How it was run: as §5

[10] = A CellTox Green Cytotoxicity Assay to monitor cytotoxicity in HEK293 cells - 32 hour (AID 1224881); note: nearly all actives have a fitted effect of over 40% in size
How it was run: as §2

[11] = A CellTox Green Cytotoxicity Assay to monitor cytotoxicity in HepG2 cells - 0 hour (AID 1224882); note: nearly all actives have a fitted effect of over 35% in size
How it was run: as §5

[12] = A CellTox Green Cytotoxicity Assay to monitor cytotoxicity in HepG2 cells - 32 hour (AID 1224883); note: nearly all actives have a fitted effect of over 50% in size
How it was run: as §5

[13] = A CellTox Green Cytotoxicity Assay to monitor cytotoxicity in HEK293 cells - 8 hour (AID 1224884); note: nearly all actives have a fitted effect of over 35% in size
How it was run: as §2

[14] = qHTS RealTime-Glo MT Cell Viability Assay in HepG2 cells - 16 hour (AID 1224885); note: nearly all actives have a fitted effect of over 50% in size
How it was run: as §6

[15] = qHTS RealTime-Glo MT Cell Viability Assay in HEK293 cells - 24 hour (AID 1224886)
How it was run: as §3

[16] = qHTS RealTime-Glo MT Cell Viability Assay in HEK293 cells - 8 hour (AID 1224887)
How it was run: as §4

[17] = A CellTox Green Cytotoxicity Assay to monitor cytotoxicity in HEK293 cells - 16 hour (AID 1224888); note: nearly all actives have a fitted effect of over 35% in size
How it was run: as §2

[18] = qHTS RealTime-Glo MT Cell Viability Assay in HepG2 cells - 0 hour (AID 1224889); note: nearly all actives have a fitted effect of over 50% in size
How it was run: as §6

[19] = A CellTox Green Cytotoxicity Assay to monitor cytotoxicity in HepG2 cells - 24 hour (AID 1224878); note: nearly all actives have a fitted effect of over 45% in size
How it was run: as §5

[20] = qHTS RealTime-Glo MT Cell Viability Assay in HEK293 cells - 0 hour (AID 1224880)
How it was run: as §4
% is set by controls: 0 for no effect and ±100 for the full control effect.

CCOC(=O)CCC(C)=O
inactive: Potency [1] | Potency [2] | Potency [3] | Potency [4] | max response [5] -9.25% | Potency [6] | Potency [7] | Potency [8] | Potency [9] | Potency [10] | Potency [11] | Potency [12] | Potency [13] | Potency [14] | Potency [15] | Potency [16] | Potency [17] | Potency [18]

CC/C=C\CC/C=C/C(OCC)OCC
inactive: Potency [1] | Potency [2] | Potency [3] | Potency [4] | max response [5] 11.7% | Potency [6] | Potency [7] | Potency [8] | Potency [9] | Potency [10] | Potency [11] | Potency [12] | Potency [13] | Potency [14] | Potency [15] | Potency [16] | Potency [17] | Potency [18]

CCN1CCC[C@H]1CNC(=O)c1cc(S(N)(=O)=O)ccc1OC
inactive: Potency [1] | Potency [2] | Potency [3] | Potency [4] | max response [5] -3.58% | Potency [7] | Potency [8] | Potency [19] | Potency [9] | Potency [20] | Potency [10] | Potency [11] | Potency [12] | Potency [13] | Potency [14] | Potency [15] | Potency [16] | Potency [17] | Potency [18]

Cc1ccc(Cl)cc1Cl
inactive: Potency [1] | Potency [2] | Potency [3] | Potency [4] | max response [5] 13.6% | Potency [6] | Potency [7] | Potency [8] | Potency [19] | Potency [9] | Potency [10] | Potency [11] | Potency [13] | Potency [14] | Potency [15] | Potency [16] | Potency [17] | Potency [18]

O=C(O)CCCc1ccccc1
inactive: Potency [1] | Potency [2] | Potency [3] | Potency [4] | max response [5] 0.564% | Potency [6] | Potency [8] | Potency [9] | Potency [20] | Potency [10] | Potency [12] | Potency [13] | Potency [14] | Potency [15] | Potency [16] | Potency [17] | Potency [18]

O=C[C@H](O)[C@@H](O)[C@H](O)[C@H](O)CO
inactive: Potency [1] | Potency [2] | Potency [3] | Potency [4] | max response [5] 17.2% | Potency [6] | Potency [7] | Potency [8] | Potency [9] | Potency [20] | Potency [10] | Potency [11] | Potency [12] | Potency [13] | Potency [14] | Potency [15] | Potency [16] | Potency [18]

Brc1c(NC2=NCCN2)ccc2nccnc12
inactive: Potency [1] | Potency [2] | Potency [3] | Potency [4] | max response [5] -1.41% | Potency [6] | Potency [7] | Potency [8] | Potency [9] | Potency [20] | Potency [10] | Potency [11] | Potency [12] | Potency [13] | Potency [14] | Potency [15] | Potency [16] | Potency [18]

CC(=O)c1ccccc1O
inactive: Potency [1] | Potency [2] | Potency [3] | Potency [4] | max response [5] 9.04% | Potency [6] | Potency [7] | Potency [8] | Potency [19] | Potency [9] | Potency [10] | Potency [11] | Potency [12] | Potency [13] | Potency [14] | Potency [15] | Potency [16] | Potency [17] | Potency [18]

CC1=CC(C)C(C=O)CC1 (stereo unspecified)
inactive: Potency [1] | Potency [2] | Potency [3] | Potency [4] | max response [5] -0.371% | Potency [7] | Potency [8] | Potency [19] | Potency [9] | Potency [20] | Potency [10] | Potency [11] | Potency [12] | Potency [13] | Potency [14] | Potency [15] | Potency [16] | Potency [17] | Potency [18]

COC(=O)[C@@H](N)Cc1ccc(O)c(O)c1
inactive: Potency [1] | Potency [2] | Potency [3] | Potency [4] | max response [5] 2.16% | Potency [7] | Potency [8] | Potency [19] | Potency [9] | Potency [20] | Potency [10] | Potency [11] | Potency [12] | Potency [13] | Potency [14] | Potency [15] | Potency [16] | Potency [17] | Potency [18]

Cc1c(O)cccc1O
inactive: Potency [1] | Potency [2] | Potency [3] | Potency [4] | max response [5] 1.57% | Potency [6] | Potency [7] | Potency [8] | Potency [19] | Potency [9] | Potency [10] | Potency [11] | Potency [12] | Potency [13] | Potency [14] | Potency [15] | Potency [16] | Potency [17] | Potency [18]

Nc1ccccc1S(=O)(=O)O
inactive: Potency [1] | Potency [2] | Potency [3] | Potency [4] | max response [5] 0.0936% | Potency [6] | Potency [7] | Potency [8] | Potency [19] | Potency [9] | Potency [10] | Potency [11] | Potency [12] | Potency [13] | Potency [14] | Potency [15] | Potency [16] | Potency [17] | Potency [18]

O=S(O)CO
inactive: Potency [1] | Potency [2] | Potency [3] | Potency [4] | max response [5] 10.1% | Potency [6] | Potency [7] | Potency [8] | Potency [19] | Potency [9] | Potency [20] | Potency [11] | Potency [13] | Potency [14] | Potency [15] | Potency [16] | Potency [18]

CCCCCCCCCCCCCCCCC
inactive: Potency [1] | Potency [2] | Potency [3] | Potency [4] | max response [5] 5.06% | Potency [6] | Potency [7] | Potency [8] | Potency [19] | Potency [9] | Potency [10] | Potency [12] | Potency [13] | Potency [14] | Potency [15] | Potency [16] | Potency [17] | Potency [18]
